Experimental data taken from PubChem BioAssay (Tox21).
“And” between values parts separate entries of the source, which are not always exact repeats. Equal values may be shown once. Inconclusive results are not listed. Where a call stands in place of a potency, no number is given. A structure can be active in one record and inactive in another. The source made the active and inactive calls. Unless noted, calls follow the shape of the dose curve; as a rule, active = well fitted curve in the direction sought with a large enough effect in the repeat runs; inconclusive = weak or mixed curves; inactive = no such curve, though single readings can be large; an effect the other way counts as inactive or inconclusive.

Key:
[1] = qHTS assay to identify small molecule agonists of the peroxisome proliferator-activated receptor delta (PPARd) signaling pathway - cell viability counter screen (AID 743211); also: nearly all actives have a fitted effect of over 55% in size; also: potency is read from the fitted curve at half-maximal effect
In short: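 Counter screen for cytotoxicity run in parallel with the PPARd reporter screen. Beta-lactamase reporter HEK293H cells exposed to compounds 17 h; ATP-based CellTiter-Glo luminescence quantified viability.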

[2] = qHTS assay to identify small molecule antagonists of the peroxisome proliferator-activated receptor delta (PPARd) signaling pathway - cell viability counter screen (AID 743213); also: nearly all actives have a fitted effect of over 50% in size; also: potency is read from the fitted curve at half-maximal effect
In short: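 Same-well viability: cells pre-incubated 5 h, dosed with compound plus 300 nM L165041, kept 17 h at 37 C, FRET substrate 2 h RT, then CellTiter-Glo 30 min RT and luminescence.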

[3] = qHTS assay to identify small molecule agonists of the farnesoid-X-receptor (FXR) signaling pathway - cell viability counter screen (AID 743218); also: nearly all actives have a fitted effect of over 45% in size; also: potency is read from the fitted curve at half-maximal effect
In short: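 In GeneBLAzer FXR-UAS-bla HEK 293T cells, compounds act for 16 h at 37 C. Cell viability is then scored in the reporter wells by CellTiter-Glo, 30 min at RT, luminescence.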

[4] = qHTS assay to identify small molecule antagonists of the farnesoid-X-receptor (FXR) signaling pathway - cell viability counter screen (AID 743221; active = well fitted cell-killing curve with a large enough effect in the repeat runs, not every such curve was filed as active; also: nearly all actives have a fitted effect of over 50% in size; also: potency is read from the fitted curve at half-maximal effect)
In short: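 Multiplexed counter screen: viability of FXR-bla HEK 293T cells under agonist stimulation by chenodeoxycholic acid (50 uM, final) and test compound for 16 h at 37 C, measured by CellTiter-Glo luminescence in the reporter wells.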

[5] = target: Vitamin D3 receptor (Homo sapiens) (UniProt P11473); assay: qHTS assay to identify small molecule agonists of the vitamin D receptor (VDR) signaling pathway (AID 743222; calls by dose curve)
In short: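 Agonist activity measured in VDR-bla reporter cells. Exposure 16 h, 37C, 5% CO2; detection by B/G FRET substrate, 2 h RT.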

[6] = target: Vitamin D3 receptor (Homo sapiens) (UniProt P11473); assay: qHTS assay to identify small molecule antagonists of the vitamin D receptor (VDR) signaling pathway (AID 743223; active = well fitted inhibition curve with a large enough effect in the signal ratio in the repeat runs, not every such curve was filed as active; the % refers to the signal ratio; also: potency is read from the fitted curve at half-maximal effect)
In short: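 Cells carrying a VDR-driven beta-lactamase reporter (VDR-bla) were co-treated with compound and 3 nM final 1alpha,25-dihydroxyvitamin D3 for 16 h at 37C; reporter activity was measured as FRET substrate fluorescence after 2 h at room temperature.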

[7] = target: Bile acid receptor (Homo sapiens) (UniProt Q96RI1); assay: qHTS assay to identify small molecule antagonists of the farnesoid-X-receptor (FXR) signaling pathway (AID 743217; active = well fitted inhibition curve with a large enough effect in the signal ratio in the repeat runs, not every such curve was filed as active; the % refers to the signal ratio)
In short: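 Beta-lactamase reporter under UAS control in HEK 293T cells; compound exposure 16 h at 37 °C in the presence of chenodeoxycholic acid (50 uM final); signal from B/G FRET substrate after 2 h at room temperature.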

[8] = target: Bile acid receptor (Homo sapiens) (UniProt Q96RI1); assay: qHTS assay to identify small molecule agonists of the farnesoid-X-receptor (FXR) signaling pathway (AID 743220; active = well fitted activation curve with a large enough effect in the signal ratio in the repeat runs, not every such curve was filed as active; the % refers to the signal ratio)
In short: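 Beta-lactamase reporter under UAS control in GeneBLAzer FXR HEK 293T cells (5000/well) measured with LiveBLAzer FRET substrate after 2 h at room temperature. Compound exposure lasted 16 h at 37C.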

[9] = target: Peroxisome proliferator-activated receptor delta (Homo sapiens) (UniProt Q03181); assay: qHTS assay to identify small molecule agonists of the peroxisome proliferator-activated receptor delta (PPARd) signaling pathway (AID 743212; calls by dose curve)
In short: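 Quantitative high-throughput agonist screen in a HEK293H beta-lactamase reporter line under UAS control. Compounds in DMSO, at 37 C. Fluorescence read after 2 h with FRET substrate at room temperature.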

[10] = target: Peroxisome proliferator-activated receptor delta (Homo sapiens) (UniProt Q03181); assay: qHTS assay to identify small molecule antagonists of the peroxisome proliferator-activated receptor delta (PPARd) signaling pathway (AID 743215; active = well fitted inhibition curve with a large enough effect in the signal ratio in the repeat runs, not every such curve was filed as active; the % refers to the signal ratio;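 also: cells stimulated with agonist L165041 at 300 nM final during compound exposure; series mostly up to about 62 µM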)
In short: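 Antagonist-mode beta-lactamase reporter screen: HEK293H cells with UAS-bla under PPARd control, stimulated by 300 nM L165041 (final) alongside test compound for 17 h at 37 C, then FRET fluorescence after 2 h substrate incubation.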

Peroxisome proliferator-activated receptor delta (Homo sapiens), sequence (Q03181 whole entry, looked up): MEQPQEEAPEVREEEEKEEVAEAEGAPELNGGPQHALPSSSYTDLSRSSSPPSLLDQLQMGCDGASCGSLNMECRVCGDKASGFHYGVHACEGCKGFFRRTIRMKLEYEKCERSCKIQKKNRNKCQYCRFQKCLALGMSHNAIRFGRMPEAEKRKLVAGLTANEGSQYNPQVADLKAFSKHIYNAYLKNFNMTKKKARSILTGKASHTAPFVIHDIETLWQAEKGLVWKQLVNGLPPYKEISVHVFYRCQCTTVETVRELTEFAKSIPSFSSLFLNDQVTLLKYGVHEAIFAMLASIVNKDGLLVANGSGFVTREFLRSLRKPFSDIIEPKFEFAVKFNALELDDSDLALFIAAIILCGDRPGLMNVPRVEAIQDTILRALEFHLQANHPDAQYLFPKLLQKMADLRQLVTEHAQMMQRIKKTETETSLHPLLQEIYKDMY
Vitamin D3 receptor (Homo sapiens), sequence (P11473 whole entry, looked up): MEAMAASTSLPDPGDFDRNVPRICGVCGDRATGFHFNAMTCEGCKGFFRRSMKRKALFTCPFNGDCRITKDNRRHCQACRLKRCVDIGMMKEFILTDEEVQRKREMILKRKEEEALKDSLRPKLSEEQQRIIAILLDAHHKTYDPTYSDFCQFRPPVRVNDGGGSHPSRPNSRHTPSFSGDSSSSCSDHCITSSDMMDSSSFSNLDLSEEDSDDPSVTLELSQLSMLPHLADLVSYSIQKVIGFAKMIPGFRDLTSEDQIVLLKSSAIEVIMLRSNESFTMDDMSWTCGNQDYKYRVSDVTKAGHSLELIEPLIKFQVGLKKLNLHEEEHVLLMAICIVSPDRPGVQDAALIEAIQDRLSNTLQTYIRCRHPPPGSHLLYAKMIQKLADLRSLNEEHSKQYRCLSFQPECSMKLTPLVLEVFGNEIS
Bile acid receptor (Homo sapiens), sequence (Q96RI1 whole entry, looked up): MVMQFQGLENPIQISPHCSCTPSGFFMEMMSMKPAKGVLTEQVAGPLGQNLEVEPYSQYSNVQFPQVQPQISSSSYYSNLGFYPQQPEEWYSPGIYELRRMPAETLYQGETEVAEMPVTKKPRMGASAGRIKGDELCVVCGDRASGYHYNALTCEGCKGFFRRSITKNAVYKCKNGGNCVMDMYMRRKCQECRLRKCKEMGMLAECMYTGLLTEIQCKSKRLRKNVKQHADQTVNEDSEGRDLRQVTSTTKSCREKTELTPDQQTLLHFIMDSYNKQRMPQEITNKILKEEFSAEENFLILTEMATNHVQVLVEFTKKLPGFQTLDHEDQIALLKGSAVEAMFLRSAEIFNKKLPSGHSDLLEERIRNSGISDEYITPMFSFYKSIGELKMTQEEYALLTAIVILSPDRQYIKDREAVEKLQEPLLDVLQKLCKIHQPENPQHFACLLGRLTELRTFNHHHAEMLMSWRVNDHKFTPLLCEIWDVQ

| Structure (SMILES) | Potency [1] | Potency [2] | Potency [3] | Potency [4] | outcome [5] | Potency [6] | Potency [7] | Potency [8] | Potency [9] | Potency [10] |
| --- | --- | --- | --- | --- | --- | --- | --- | --- | --- | --- |
| CC(C)(C)NC[C@H](O)COc1nsnc1N1CCOCC1 | inactive | inactive | inactive | inactive | inactive | inactive |  |  |  |  |
| NC1CCCCC1N (stereo not given) | inactive | inactive | inactive | inactive | inactive | inactive | inactive | inactive |  |  |
| CC/C(C)=N/O | inactive | inactive | inactive | inactive | inactive | inactive |  |  |  |  |
| CC(=O)OCc1ccc2c(c1)OCO2 | inactive | inactive | inactive | inactive | inactive | inactive | inactive | inactive |  |  |
| O=[N+]([O-])c1cc(C(F)(F)F)ccc1Cl | inactive | inactive | inactive |  |  |  |  |  |  |  |
| NCCNCCNCCN | inactive | inactive | inactive |  | inactive | inactive | inactive | inactive |  |  |
| CC/C=C(\C(=O)N[C@@H]1C(=O)N2C(C(=O)OCOC(=O)C(C)(C)C)=C(COC(N)=O)CS[C@H]12)c1csc(N)n1 | inactive | inactive | inactive |  | inactive | inactive |  |  |  |  |
| OCCOCCOCCOCCOCCO | inactive | inactive | inactive | inactive | inactive | inactive |  |  |  |  |
| O=c1c(O)c(-c2ccc(O)c(O)c2)oc2cc(O)cc(O)c12 | inactive | inactive | inactive |  | inactive | inactive |  |  |  |  |
| O=c1n(CCCN2CCN(c3cccc(Cl)c3)CC2)nc2ccccn12 | inactive | inactive | inactive |  |  |  |  |  |  |  |
| CC(=O)Nc1ccc(CC(=O)O)cc1 | inactive | inactive | inactive | inactive |  |  |  |  |  |  |
| c1cnc2c(c1)ccc1cccnc12 | 698 nM (active) and 1.95 µM (active) and 692 nM (active) | 389 nM (active) | inactive and 1.55 µM (active) | 24.8 µM (active) and 776 nM (active) and 174 nM (active) | inactive | 3.89 µM (active) |  |  |  |  |
| C[n+]1ccn(CCO)c1 | inactive | inactive | inactive |  | inactive | inactive |  |  |  |  |
| CC1(C)[C@@H](O[C@H]2O[C@H](C(=O)O)[C@@H](O)[C@H](O)[C@H]2O[C@@H]2O[C@H](C(=O)O)[C@@H](O)[C@H](O)[C@H]2O)CC[C@]2(C)[C@H]3C(=O)C=C4[C@@H]5C[C@@](C)(C(=O)O)CC[C@]5(C)CC[C@@]4(C)[C@]3(C)CC[C@@H]12 | inactive | inactive | inactive | inactive | inactive | inactive |  |  |  |  |
| COc1ccccc1[N+](=O)[O-] | inactive | inactive | inactive | inactive | inactive | inactive | inactive | inactive |  |  |
| CCCCCCCC(=O)O | inactive | inactive | inactive | inactive | inactive | inactive |  |  |  |  |
| Clc1cccc(Cl)c1NC1=NCCN1 | inactive | inactive | inactive | inactive | inactive | inactive |  |  |  |  |
| CN1CCCC1=O | inactive | inactive | inactive | inactive | inactive | inactive |  |  |  |  |

| Structure (SMILES) | Potency [1] | Potency [2] | Potency [3] | Potency [4] | outcome [5] | Potency [6] | Potency [7] | Potency [8] | Potency [9] | Potency [10] |
| --- | --- | --- | --- | --- | --- | --- | --- | --- | --- | --- |
| CCCN(CCC)C(=O)SCC | inactive | inactive | inactive | inactive | inactive | inactive |  |  |  |  |
| CCCOC(=O)NCCCN(C)C | inactive | inactive | inactive | inactive | inactive | inactive |  |  |  |  |
| COc1ccc([C@@H]2CC(=O)c3c(O)cc(O[C@@H]4O[C@H](CO[C@@H]5O[C@@H](C)[C@H](O)[C@@H](O)[C@H]5O)[C@@H](O)[C@H](O)[C@H]4O)cc3O2)cc1OC | inactive | inactive | inactive | inactive | inactive | inactive | inactive | inactive |  |  |
| COc1c2ccoc2cc2oc(=O)ccc12 | inactive | inactive | inactive | inactive | inactive | inactive |  |  |  |  |
| Cc1ccncc1 | inactive | inactive | inactive |  | inactive | inactive |  |  |  |  |
| CC1(C)C(=O)N(Cl)C(=O)N1Cl | inactive | inactive | inactive |  | inactive | inactive |  |  |  |  |
| O=C(NCC1CCCCN1)c1cc(OCC(F)(F)F)ccc1OCC(F)(F)F (stereo not given) | inactive | inactive | inactive | inactive | inactive | inactive |  |  |  |  |
| O=C1O[C@H]([C@H](O)CO)C(O)=C1O | inactive | inactive | inactive | inactive |  |  |  |  |  |  |
| NC(N)=S | inactive | inactive | inactive |  | inactive | inactive | inactive | inactive |  |  |
| CC[N+](CC)(CC(=O)Nc1c(C)cccc1C)Cc1ccccc1 | inactive | inactive | inactive | inactive |  |  |  |  |  |  |
| O=C(O)Cc1c[nH]c2ccccc12 | inactive | inactive | inactive | inactive | inactive | inactive | inactive | inactive |  |  |
| CCN(CC)CCNC(=O)c1ccc(N)cc1 | inactive | inactive | inactive | inactive |  |  |  |  |  |  |
| C[Si](C)(C)N[Si](C)(C)C | inactive | inactive | inactive |  | inactive |  |  |  |  |  |
| CCCCCCCCCCCCCC(=O)O | inactive | inactive | inactive | inactive | inactive | inactive | inactive | inactive |  |  |
| CC(CN1c2ccccc2Sc2ccccc21)N(C)C (stereo not given) | 49.5 µM (active) and 21.9 µM (active) | 49.5 µM (active) and 24.5 µM (active) | 49.5 µM (active) and 27.5 µM (active) | 49.5 µM (active) |  |  |  |  |  |  |
| Oc1ccc(Cc2ccccc2O)cc1 |  | inactive | inactive | inactive | inactive | inactive | inactive | inactive | inactive | inactive |
| CCCCC(=O)O | inactive | inactive | inactive |  | inactive | inactive | inactive | inactive |  |  |
